Reference: publication PMC5700166

biological target: T1, GST-Co-NF-kB (Capsaspora owczarzaki, UniProt F1ARL5 200-546); experiment: protein-binding microarray (PBM); PBM: ~300 nM protein, 6 mM HEPES pH 7.8, 80 mM KCl, 0.5 mM EDTA, 0.5 mM EGTA, 6% glycerol, 35 ng/ul poly-dIdC, 1% milk, 1 h, room temperature; Ap Aiptasia and Nv Nematostella (sea anemones) / Co Capsaspora / Aq Amphimedon (sponge) / Dm Drosophila / Hu human; RHD is the Rel homology domain; high values mean tight binding; conditions: dsDNA, one strand shown
T1 sequence: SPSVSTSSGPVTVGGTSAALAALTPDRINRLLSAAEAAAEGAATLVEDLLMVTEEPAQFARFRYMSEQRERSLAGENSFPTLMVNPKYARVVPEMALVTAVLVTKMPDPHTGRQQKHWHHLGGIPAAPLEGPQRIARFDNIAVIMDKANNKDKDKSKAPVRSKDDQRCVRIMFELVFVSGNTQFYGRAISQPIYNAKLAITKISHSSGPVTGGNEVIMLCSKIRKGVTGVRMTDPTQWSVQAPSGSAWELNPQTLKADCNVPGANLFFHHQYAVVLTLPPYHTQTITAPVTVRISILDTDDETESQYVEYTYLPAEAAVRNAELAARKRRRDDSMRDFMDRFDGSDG

Sequence	binding signal [z-score]
CCGATTAACATCAGCGAATTCCCTGATGTTAATCGGGTCTTGATTCGCTTGACGCTGCTG	2.15
CCGATTAACATCACGGAATACCCTGATGTTAATCGGGTCTTGATTCGCTTGACGCTGCTG	1.67
CCGATTAACATCAAATGGGAATTTGATGTTAATCGGGTCTTGATTCGCTTGACGCTGCTG	1.12

biological target: T2, GST-Dm-Relish (Drosophila melanogaster, UniProt Q94527 99-473); experiment: as above; conditions: dsDNA, one strand shown
T2 sequence: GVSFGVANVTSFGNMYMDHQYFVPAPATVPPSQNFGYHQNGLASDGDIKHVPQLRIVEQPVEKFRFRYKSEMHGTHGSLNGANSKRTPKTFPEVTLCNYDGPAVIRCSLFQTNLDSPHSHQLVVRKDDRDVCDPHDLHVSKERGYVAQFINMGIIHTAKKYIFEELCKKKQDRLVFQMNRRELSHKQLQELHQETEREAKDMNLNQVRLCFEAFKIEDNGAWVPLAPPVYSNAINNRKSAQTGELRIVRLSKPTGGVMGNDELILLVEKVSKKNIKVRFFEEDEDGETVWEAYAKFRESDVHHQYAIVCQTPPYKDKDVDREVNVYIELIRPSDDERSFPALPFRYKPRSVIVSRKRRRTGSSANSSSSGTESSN

Sequence	binding signal [z-score]
CCGATTAACATCAGGCCGTCCCCTGATGTTAATCGGGTCTTGATTCGCTTGACGCTGCTG	5.02
CCGATTAACATCAAGGGAGTACCTGATGTTAATCGGGTCTTGATTCGCTTGACGCTGCTG	3.08
CCGATTAACATCAAAAATCCCGATGATGTTAATCGGGTCTTGATTCGCTTGACGCTGCTG	6.2
CCGATTAACATCAGGGAATGACCTGATGTTAATCGGGTCTTGATTCGCTTGACGCTGCTG	3.4
CCGATTAACATCAGGGGAGGTACTGATGTTAATCGGGTCTTGATTCGCTTGACGCTGCTG	6.44
CCGATTAACATCAAATAAATCCCTGATGTTAATCGGGTCTTGATTCGCTTGACGCTGCTG	5.66
CCGATTAACATCAAAATAATCCCTGATGTTAATCGGGTCTTGATTCGCTTGACGCTGCTG	4.15
CCGATTAACATCAGGGAAACCCATGATGTTAATCGGGTCTTGATTCGCTTGACGCTGCTG	8.17
CCGATTAACATCAGAATTCCCACTGATGTTAATCGGGTCTTGATTCGCTTGACGCTGCTG	4.09
CCGATTAACATCAGGATCTTCCCTGATGTTAATCGGGTCTTGATTCGCTTGACGCTGCTG	1.53
CCGATTAACATCAGGGGAGCCCCTGATGTTAATCGGGTCTTGATTCGCTTGACGCTGCTG	8.74
CCGATTAACATCACGTAAACCCCTGATGTTAATCGGGTCTTGATTCGCTTGACGCTGCTG	6.43
CCGATTAACATCAGGATTGCCCCTGATGTTAATCGGGTCTTGATTCGCTTGACGCTGCTG	2.51
CCGATTAACATCAGATTCTCCCCTGATGTTAATCGGGTCTTGATTCGCTTGACGCTGCTG	1.92
CCGATTAACATCAGGAAACACCCTGATGTTAATCGGGTCTTGATTCGCTTGACGCTGCTG	4.19
CCGATTAACATCAGGACTACCCCTGATGTTAATCGGGTCTTGATTCGCTTGACGCTGCTG	2.36
CCGATTAACATCAGGCTTTTCCCTGATGTTAATCGGGTCTTGATTCGCTTGACGCTGCTG	2.3
CCGATTAACATCAAAGAAGCCCCTGATGTTAATCGGGTCTTGATTCGCTTGACGCTGCTG	4.39
CCGATTAACATCATCCCCGTGTCTGATGTTAATCGGGTCTTGATTCGCTTGACGCTGCTG	2.12
CCGATTAACATCAGGGTGTTTTATGATGTTAATCGGGTCTTGATTCGCTTGACGCTGCTG	3.11

Sequence	binding signal [z-score]
CCGATTAACATCAAACAATTCCCTGATGTTAATCGGGTCTTGATTCGCTTGACGCTGCTG	1.6
CCGATTAACATCAGGAACTACCCTGATGTTAATCGGGTCTTGATTCGCTTGACGCTGCTG	3.64
CCGATTAACATCAGGGGGTTAGATGATGTTAATCGGGTCTTGATTCGCTTGACGCTGCTG	4.34
CCGATTAACATCAGGGAACCCCATGATGTTAATCGGGTCTTGATTCGCTTGACGCTGCTG	10.5
CCGATTAACATCAAGTTTTCCCATGATGTTAATCGGGTCTTGATTCGCTTGACGCTGCTG	1.42
CCGATTAACATCAGGGAATCCTATGATGTTAATCGGGTCTTGATTCGCTTGACGCTGCTG	7.42
CCGATTAACATCAAGTACTTCCCTGATGTTAATCGGGTCTTGATTCGCTTGACGCTGCTG	8.12
CCGATTAACATCAAAAAGTTCCCTGATGTTAATCGGGTCTTGATTCGCTTGACGCTGCTG	6.54
CCGATTAACATCAGGGAATTATATGATGTTAATCGGGTCTTGATTCGCTTGACGCTGCTG	3.26
CCGATTAACATCACGTCCCCCCCTGATGTTAATCGGGTCTTGATTCGCTTGACGCTGCTG	4.38
CCGATTAACATCACATTCTCCCCTGATGTTAATCGGGTCTTGATTCGCTTGACGCTGCTG	1.55
CCGATTAACATCACGTGTTTCCCTGATGTTAATCGGGTCTTGATTCGCTTGACGCTGCTG	3.51
CCGATTAACATCAAGGGATTCCCTGATGTTAATCGGGTCTTGATTCGCTTGACGCTGCTG	9.45
CCGATTAACATCAGGGAGATACCTGATGTTAATCGGGTCTTGATTCGCTTGACGCTGCTG	4.25
CCGATTAACATCAAGCACCCCCTTGATGTTAATCGGGTCTTGATTCGCTTGACGCTGCTG	2.85
CCGATTAACATCAGATGTCCCCCTGATGTTAATCGGGTCTTGATTCGCTTGACGCTGCTG	2.8
CCGATTAACATCACACCCCCCCCTGATGTTAATCGGGTCTTGATTCGCTTGACGCTGCTG	4.99
CCGATTAACATCAGCGAATTCCCTGATGTTAATCGGGTCTTGATTCGCTTGACGCTGCTG	2.72
CCGATTAACATCACGGAATACCCTGATGTTAATCGGGTCTTGATTCGCTTGACGCTGCTG	4.64
CCGATTAACATCAAATGGGAATTTGATGTTAATCGGGTCTTGATTCGCTTGACGCTGCTG	4.52
